Among the test systems are HCT-15 colon; HT29 colon; SNB-75 CNS; SNB-19 CNS; U251 CNS; PC-3 prostate; SK-MEL-5 melanoma; UACC-62 melanoma; LOX IMVI melanoma; SK-MEL-28 melanoma; SK-MEL-2 melanoma; EKVX NSCLC; SN12C renal; UO-31 renal; TK-10 renal; ACHN renal; CAKI-1 renal; A498 renal; CCRF-CEM leukemia; MOLT-4 leukemia.
Test in all cases: NCI-60 one-dose screen, 48 h (100 = growth as untreated, 0 = no growth, -100 = all killed)
What all share (conditions): 10 µM

Compounds without any hit were thinned out: in the full panel of roughly 83,000, 20% have a hit.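 Cells were grown in 96-well plates and exposed to the test compound at a single concentration for 48 hours; results are reported as percent growth, with values below 10 considered active.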 A number with no mark means an inactive call. Activity calls are given as the source filed them.

Turning to `COc1ccc(/C=N/N=C(\C)c2ccc3c(c2)Nc2ccccc2S3)cc1O`, the growth in the experiment with HCT-15 colon was 29.8%; in the experiment on HT29 colon, 85.3%; with SNB-75 CNS, 66%; with SNB-19 CNS it was 63.7%; in the experiment with U251 CNS, 64.5%; with PC-3 prostate, 45.4%. For the same molecule, the growth in the experiment on SK-MEL-5 melanoma was -23.5% (active); in the experiment with UACC-62 melanoma, 58.9%; with LOX IMVI melanoma it was 21%; with SK-MEL-28 melanoma it was 60.9%; in the experiment on SK-MEL-2 melanoma, 48.5%; in the experiment on EKVX NSCLC it was 40.4%. Also, the growth in the experiment on SN12C renal was 70.1%; in the experiment with UO-31 renal it was 47%; in the experiment on TK-10 renal, 70.6%; in the experiment on ACHN renal it was 43.3%; in the experiment on CAKI-1 renal, 55.1%; in the experiment on A498 renal, 75.5%. The growth was 33.9% in the experiment with CCRF-CEM leukemia and 13.6% with MOLT-4 leukemia.
On to `COC(=O)C(Cc1ccc(O)c(O)c1)NC(=O)C(CSC/C=C(\C)CCCC(C)CCCC(C)CCCC(C)C)NC(C)=O` (stereo not drawn), for which the growth in the experiment with HCT-15 colon was 15.5%; in the experiment with HT29 colon, 40.5%; in the experiment with SNB-75 CNS, 42.8%; with SNB-19 CNS, 10.8%; with U251 CNS it was 4.85% (active); in the experiment on PC-3 prostate it was 2.28% (active). Further, the growth was 36.8% with SK-MEL-5 melanoma; 13% in the experiment on UACC-62 melanoma; 19.7% with LOX IMVI melanoma; 25.1% with SK-MEL-28 melanoma; 74.5% in the experiment on SK-MEL-2 melanoma; 47% in the experiment on EKVX NSCLC. The growth was 26.3% in the experiment with SN12C renal; 43.7% in the experiment on UO-31 renal; 45.3% in the experiment on TK-10 renal; 31.4% in the experiment with ACHN renal; 28.4% in the experiment with CAKI-1 renal; 102% with A498 renal. In addition, the growth in the experiment with MOLT-4 leukemia was 7.78% (active).
In the case of `O=C(NC(=S)N1CCN(c2ncnc3c2cnn3-c2ccccc2)CC1)c1ccc(Cl)cc1`, the growth with HCT-15 colon is 52.3%; with HT29 colon it was 79.1%; with SNB-75 CNS, 2.35% (active); in the experiment on SNB-19 CNS, 28.2%; in the experiment on U251 CNS it was 38.3%; in the experiment with PC-3 prostate, 47.3%. Moreover, the growth is 76.3% in the experiment on SK-MEL-5 melanoma; 68.9% in the experiment with UACC-62 melanoma; 14.3% in the experiment on LOX IMVI melanoma; 82.5% in the experiment with SK-MEL-28 melanoma; 88.8% in the experiment with SK-MEL-2 melanoma; 62.7% with EKVX NSCLC. Also, the growth is 28.3% in the experiment on SN12C renal; 40% in the experiment with UO-31 renal; 109% with TK-10 renal; 24.5% in the experiment with ACHN renal; 27.7% in the experiment with CAKI-1 renal; 68.4% with A498 renal. The growth in the experiment on MOLT-4 leukemia was 81.6%.
Regarding `O=C(Cc1ccc2c(c1)CN(C1CCC(=O)NC1=O)C2=O)NCCc1ccccc1` (stereo not drawn), the growth is -0.692% (active) with HCT-15 colon; 31.3% in the experiment with HT29 colon; 1.96% (active) with SNB-75 CNS; 15.6% with SNB-19 CNS; 67.8% in the experiment with U251 CNS; 11.9% in the experiment on PC-3 prostate. For the same molecule, the growth with SK-MEL-5 melanoma was -54.2% (active); with UACC-62 melanoma, 53.7%; in the experiment on LOX IMVI melanoma, 81.2%; in the experiment on SK-MEL-28 melanoma, 37.4%; in the experiment on SK-MEL-2 melanoma, 26%; in the experiment on EKVX NSCLC it was 67.2%. Also, the growth in the experiment with SN12C renal was 8.84% (active); in the experiment with UO-31 renal, -10.4% (active); with TK-10 renal it was 45.8%; in the experiment on ACHN renal, 48.9%; in the experiment with CAKI-1 renal, 63.6%; in the experiment on A498 renal, 1.53% (active). The growth in the experiment on CCRF-CEM leukemia was 10.6%; in the experiment on MOLT-4 leukemia it was -13.2% (active).
Take `O=C(CNc1nc(-c2ccccc2)cs1)Nc1cccc([N+](=O)[O-])c1`: the growth was -79.4% (active) in the experiment with HCT-15 colon; -61.6% (active) in the experiment on HT29 colon; -36.5% (active) in the experiment on SNB-75 CNS; -88.1% (active) in the experiment on SNB-19 CNS; -62.6% (active) with U251 CNS; -18.5% (active) in the experiment with PC-3 prostate. Also, the growth in the experiment with SK-MEL-5 melanoma was -100% (active); with UACC-62 melanoma it was -84% (active); with LOX IMVI melanoma, -100% (active); in the experiment on SK-MEL-28 melanoma, -84.9% (active); with SK-MEL-2 melanoma, -79.9% (active); in the experiment on EKVX NSCLC, -97.1% (active). In addition, the growth with SN12C renal is -77.8% (active); in the experiment with UO-31 renal it was -95.7% (active); with TK-10 renal, -92.2% (active); with ACHN renal, -100% (active); with CAKI-1 renal, -88.9% (active); in the experiment on A498 renal it was -88.1% (active). Besides, the growth in the experiment on CCRF-CEM leukemia was 0.432% (active); in the experiment with MOLT-4 leukemia, 0.799% (active).
In the case of `Cc1noc2c(Cc3ccccc3)nn(CC(=O)N/N=C/c3ccc(Cl)cc3)c(=O)c12`, the growth in the experiment with HCT-15 colon was 86.3%; in the experiment on HT29 colon, 65.8%; in the experiment on SNB-75 CNS, -3.5% (active); in the experiment with SNB-19 CNS, 71.3%; in the experiment on U251 CNS, 21.6%; in the experiment with PC-3 prostate, 76.4%. Moreover, the growth with SK-MEL-5 melanoma was 85.5%; with UACC-62 melanoma, 92.9%; with LOX IMVI melanoma it was 48.7%; with SK-MEL-28 melanoma, 104%; in the experiment with SK-MEL-2 melanoma it was 94.3%; with EKVX NSCLC, 72.9%. Also, the growth with SN12C renal is 7.85% (active); in the experiment with UO-31 renal, -40.5% (active); in the experiment on TK-10 renal, 4.87% (active); in the experiment with ACHN renal it was -16.5% (active); in the experiment on CAKI-1 renal, 38.5%; with A498 renal, -58.1% (active). In addition, the growth with CCRF-CEM leukemia was 97.3%; in the experiment on MOLT-4 leukemia, 102%.
For the molecule `Cc1nc(Nc2nc(C)c3ccc(OCCN4CCOCC4)cc3n2)[nH]c(=O)c1C`, the growth in the experiment on HCT-15 colon is -48.7% (active); with HT29 colon, -56.9% (active); with SNB-75 CNS, 25.9%; in the experiment with SNB-19 CNS, -2.34% (active); with U251 CNS, 8.71% (active); in the experiment on PC-3 prostate, 11.5%. Besides, the growth was -97.1% (active) with SK-MEL-5 melanoma; -84.6% (active) with UACC-62 melanoma; -51.7% (active) in the experiment on LOX IMVI melanoma; -21.3% (active) with SK-MEL-28 melanoma; -90.3% (active) with SK-MEL-2 melanoma; -3.4% (active) in the experiment on EKVX NSCLC. Besides, the growth in the experiment on SN12C renal was -10.4% (active); in the experiment with UO-31 renal, -63.8% (active); with TK-10 renal it was 17.6%; in the experiment on ACHN renal, -50.2% (active); with CAKI-1 renal it was -38.4% (active); in the experiment on A498 renal, -79% (active). Moreover, the growth in the experiment with CCRF-CEM leukemia was -7.55% (active); in the experiment on MOLT-4 leukemia, 1.13% (active).
